Test results from the antibiotic and cytotoxicity screens of Wong et al. (2023).
Screen size: about 39,000 compounds; about 1,500 (3.8%) were called active. The full list was thinned out, with actives kept by preference.

system: HSkMC (human skeletal muscle cells); assay: cytotoxicity call (relative viability < 0.9); details: 10 µM

Compound	cytotoxicity call
CCCC(=O)Nc1ccc2c(c1)OC[C@@H](C)N(C(=O)Cc1ccccn1)C[C@@H](C)[C@H](OC)CN(C)C2=O	inactive
C[C@H](CO)N1C[C@H](C)[C@H](CN(C)C(=O)Nc2ccc(C(F)(F)F)cc2)OCCCC[C@H](C)Oc2ccc(NS(=O)(=O)c3cn(C)cn3)cc2C1=O	inactive
CCN(CC)CCS(=O)(=O)[C@@H]1CCN2C(=O)c3coc(n3)CC(=O)C[C@H](O)/C=C(C)/C=C\CNC(=O)/C=C/[C@@H](C)[C@H](C(C)C)OC(=O)[C@@H]12	inactive
COC(=O)c1ccc(Cn2cc(C(=O)NO)nn2)o1	inactive
COc1cccc(S(=O)(=O)N(C)C[C@@H]2Oc3c(NC(=O)Nc4cccc5ccccc45)cccc3C(=O)N([C@@H](C)CO)C[C@H]2C)c1	inactive
C[C@H](CO)N1C[C@H](C)[C@H](CN(C)C(=O)C2CC2)Oc2ncc(-c3ccc(C(=O)N(C)C)cc3)cc2C1=O	inactive
Cc1noc(C)c1S(=O)(=O)N(C)C[C@H]1Oc2ccc(NS(=O)(=O)c3cn(C)cn3)cc2CC(=O)N([C@@H](C)CO)C[C@@H]1C	inactive
COc1ccc(-c2cnc3c(c2)C(=O)N([C@H](C)CO)C[C@H](C)[C@H](CN(C)S(=O)(=O)c2ccc(F)cc2)O3)cc1	inactive
COc1ccc(S(=O)(=O)Nc2ccc3c(c2)C(=O)N([C@@H](C)CO)C[C@H](C)[C@H](CN(C)Cc2ccc(Cl)c(Cl)c2)OCCCC[C@@H](C)O3)cc1	active
COc1ccc(NC(=O)N2CCCCN3[C@H](CN(C)C(C)=O)[C@H](c4ccc(C#Cc5ccccc5)cc4)[C@@H]3C2)cc1	active
CC(=O)N[C@H]1[C@H](O[C@H]2CC[C@]3(C)[C@H]4CC=C5[C@@H]6CC(C)(C)CC[C@]6(C(=O)O[C@H]6OC[C@@H](O)[C@@H](O)[C@@H]6O)[C@@H](O)C[C@@]5(C)[C@]4(C)CC[C@H]3C2(C)C)O[C@H](CO[C@H]2OC[C@@H](O)[C@@H](O[C@H]3OC[C@@H](O)[C@@H](O)[C@@H]3O)[C@@H]2O)[C@@H](O[C@@H]2O[C@@H](C)[C@H](O)[C@@H](O)[C@H]2O[C@@H]2O[C@@H](C)[C@H](O)[C@@H](O)[C@H]2O)[C@@H]1O	inactive
COc1ccc(S(=O)(=O)N(C)C[C@@H]2OCc3cn(nn3)CCCC(=O)N([C@@H](C)CO)C[C@H]2C)cc1	inactive
C=CCC[C@H](Cc1ccc(F)cc1)C(=O)O[C@H](CNC(=O)[C@@H](CC=C)CC(=O)N[C@H](CO)Cc1ccccc1)c1ccccc1	active
Cc1noc(C)c1NC(=O)N(C)C[C@H]1Oc2ccc(NS(=O)(=O)c3cn(C)cn3)cc2CC(=O)N([C@H](C)CO)C[C@H]1C	inactive
Cc1ccc(S(=O)(=O)Nc2ccc3c(c2)CC(=O)N([C@@H](C)CO)C[C@@H](C)[C@H](CN(C)C(=O)Nc2ccc(C(F)(F)F)cc2)O3)cc1	inactive
COc1ccc(CN(C)C[C@@H]2OCCCC[C@H](C)Oc3ccc(NC(=O)CCC(F)(F)F)cc3C(=O)N([C@@H](C)CO)C[C@@H]2C)cc1	inactive
C[C@H](CO)N1C[C@H](C)[C@H](CN(C)Cc2ccc(C(F)(F)F)cc2)OCCCC[C@H](C)Oc2ccc(NC(=O)Nc3ccccc3)cc2C1=O	inactive
COc1ccc(CN(C)C[C@H]2OCCCC[C@@H](C)Oc3ccc(NC(=O)Nc4ccc(F)cc4)cc3C(=O)N([C@H](C)CO)C[C@H]2C)cc1	active
CC(C)(C)C1CCC(OC[C@@H](O)CN2CCC(CN3C(=O)c4cccc5cccc(c45)C3=O)CC2)CC1 (stereo partly drawn)	active
Cc1ccc(S(=O)(=O)Nc2ccc3c(c2)C(=O)N([C@@H](C)CO)C[C@H](C)[C@H](CN(C)Cc2ccc(C(=O)O)cc2)OCCCC[C@@H](C)O3)cc1	inactive
COc1ccc(NC(=O)Nc2cccc3c2O[C@@H](CN(C)Cc2ccc(Cl)c(Cl)c2)[C@@H](C)CN([C@H](C)CO)C3=O)cc1	inactive
COCC#Cc1ccc2c(c1)O[C@@H](CN(C)C(=O)C1CCOCC1)[C@H](C)CN([C@@H](C)CO)S2(=O)=O	inactive
C[C@H](CO)N1C[C@H](C)[C@H](CN(C)C(=O)Nc2ccc(F)cc2)OCCCC[C@H](C)Oc2ccc(NC(=O)C3CCCCCC3)cc2C1=O	inactive

Compound	cytotoxicity call
C[C@@H]1CCCCO[C@H](CN(C)C(=O)c2ccccc2)[C@@H](C)CN([C@@H](C)CO)C(=O)c2cc(NC(=O)c3ccccc3)ccc2O1	inactive
C[C@H](CO)N1C[C@H](C)[C@@H](CN(C)C(=O)Nc2ccccc2)OCCCC[C@H](C)Oc2ccc(NC(=O)Nc3ccc(F)cc3)cc2C1=O	inactive
C[C@@H]1CCCCO[C@@H](CN(C)Cc2ccccc2)[C@@H](C)CN([C@@H](C)CO)C(=O)c2cc(NC(=O)Nc3cccc4ccccc34)ccc2O1	inactive
C[C@H]1CN([C@@H](C)CO)C(=O)c2cc(NC(=O)Cc3ccccc3)ccc2O[C@@H]1CN(C)C(=O)Nc1cccc2ccccc12	inactive
CCN(CC)C(=S)SSC(=S)N(CC)CC	active
Cn1cnc(CCNC(=O)C[C@H]2CC[C@H]3[C@@H](COC[C@H](O)CN3C(=O)Nc3ccc(C(F)(F)F)cc3)O2)c1	inactive
C[C@H]1CN([C@@H](C)CO)C(=O)c2cc(NC(=O)Nc3ccc(C(F)(F)F)cc3)ccc2O[C@H]1CN(C)Cc1ccc2c(c1)OCO2	inactive
C[C@@H]1CN([C@@H](C)CO)C(=O)c2cc(NC(=O)Nc3ccccc3)ccc2O[C@@H](C)CCCCO[C@H]1CN(C)Cc1ccc(C(F)(F)F)cc1	active
CC1C=CC=CC=CC=CC=CC=CC=CC(OC2OC(C)C(O)C(N)C2O)CC2OC(O)(CC(O)CC(O)C(O)CCC(O)CC(O)CC(=O)OC(C)C(C)C1O)CC(O)C2C(=O)O (stereo not drawn)	inactive
C[C@H](CO)N1C[C@H](C)[C@@H](CN(C)C(=O)Nc2ccccc2)Oc2ccc(NC(=O)Nc3ccc(C(F)(F)F)cc3)cc2CC1=O	inactive
COc1cc(C2c3cc4c(cc3C(OC3OC5COC(C)OC5C(O)C3O)C3COC(=O)C23)OCO4)cc(OC)c1O (stereo not drawn)	inactive
COC(=O)[C@@H]1OC(=O)[C@H]2O[C@@]23[C@]2(C)[C@@H](O)C[C@H]4C(C)(C)[C@H](OC(C)=O)C[C@H](OC(C)=O)[C@]4(C)[C@@H]2CC[C@@]13C	inactive
Cc1nc2cc(C)c(C)cc2s1	inactive
O=C(C[C@@H]1C[C@@H]2c3cc(NS(=O)(=O)c4ccc(F)cc4)ccc3O[C@@H]2[C@H](CO)O1)NCc1ccc(Oc2ccccc2)cc1	inactive
O[C@H]1[C@H](O)[C@@H](O)[C@H](O)[C@H](O)[C@H]1O	inactive
COc1ccc(CN(C)C[C@@H]2OCCCC[C@@H](C)Oc3ccc(NC(=O)Nc4c(C)noc4C)cc3C(=O)N([C@H](C)CO)C[C@@H]2C)cc1	inactive
C[C@@H]1CCCCO[C@@H](CN(C)Cc2ccc(Cl)c(Cl)c2)[C@H](C)CN([C@@H](C)CO)C(=O)c2cc(N(C)C)ccc2O1	inactive
C[C@@H]1CN([C@H](C)CO)C(=O)c2cc(NC(=O)NC3CCCCC3)ccc2O[C@@H](C)CCCCO[C@@H]1CN(C)Cc1ccc(C(F)(F)F)cc1	inactive
O=C(C[C@@H]1C=C[C@H](NC(=O)CN2CCOCC2)[C@@H](CO)O1)NC1CCCCC1	inactive
CCOC(=O)c1cn2cn[nH]c2nc1=O	inactive
C[C@H](CO)N1C[C@H](C)[C@H](CN(C)Cc2ccc(Cl)c(Cl)c2)Oc2c(NC(=O)Nc3ccc(F)cc3)cccc2C1=O	inactive
CCCCOc1cc(C(=O)NCCN(CC)CC)c2ccccc2n1.Cl	inactive
C[C@@H]1CCCCO[C@H](CN(C)C)[C@H](C)CN([C@@H](C)CO)C(=O)c2cc(NC(=O)Nc3cccc4ccccc34)ccc2O1	inactive

Compound	cytotoxicity call
C=C(CO)C(=O)O[C@@H]1[C@H]2C(=C)C(=O)O[C@@H]2[C@H]2O[C@]2(C)CC/C=C(/C(=O)OC)[C@H]1OC(C)=O	active
CCCCCCOC(=O)N=C(N)c1ccc(NCc2nc3cc(C(=O)N(CCC(=O)OCC)c4ccccn4)ccc3n2C)cc1.CS(=O)(=O)O	inactive
C[C@H](CO)N1C[C@H](C)[C@H](CN(C)CC2CCCCC2)OCCCC[C@H](C)Oc2ccc(NC(=O)c3ccncc3)cc2C1=O	inactive
C[C@H](CO)N1C[C@H](C)[C@@H](CN(C)C(=O)Nc2cccc3ccccc23)Oc2c(NC(=O)Nc3ccccc3)cccc2C1=O	inactive
O=C(O[C@@H]1O[C@@H]2COC(=O)c3cc(O)c(O)c(O)c3-c3c(cc(O)c(O)c3O)C(=O)O[C@H]2[C@H](OC(=O)c2cc(O)c(O)c(O)c2)[C@H]1OC(=O)c1cc(O)c(O)c(O)c1)c1cc(O)c(O)c(O)c1	active
C[C@@H]1CN([C@H](C)CO)C(=O)Cc2cc(NC(=O)CCCCCC(=O)Nc3ccccc3N)ccc2O[C@H]1CN(C)CC1CCCCC1	inactive
O=S(=O)(c1c[nH]c2ncccc12)N1CC(S(=O)(=O)N2CCOCC2)C1	inactive
C[C@H](CO)N1C[C@H](C)[C@H](CN(C)Cc2ccc(Cl)c(Cl)c2)Oc2ccc(NC(=O)Nc3ccc(C(F)(F)F)cc3)cc2C1=O	active
Cn1nnc2c(Cl)ncnc21	inactive
C[C@@H]1O[C@@H](O[C@H]2[C@H](O[C@H]3[C@H](O)[C@@H](O[C@@H]4O[C@H](CO)[C@@H](O)[C@H](O)[C@H]4O)[C@H](O[C@H]4CC[C@]5(C)[C@H]6CC[C@]78OC[C@@]9(CCC(C)(C)C[C@@H]97)[C@H](O)C[C@@]8(C)[C@]6(C)CC[C@H]5C4(C)C)O[C@@H]3C(=O)O)O[C@H](CO)[C@H](O)[C@@H]2O)[C@H](O)[C@H](O)[C@H]1O	active
C=CCNC1=C2C[C@H](C)C[C@H](OC)[C@@H](O)[C@H](C)/C=C(\C)[C@H](OC(N)=O)[C@H](OC)/C=C/C=C(\C)C(=O)NC(=CC1=O)C2=O	active
C[C@H]1CCCCO[C@@H](CN(C)S(=O)(=O)c2cccs2)[C@@H](C)CN([C@@H](C)CO)C(=O)c2cc(NC(=O)NC3CCCCC3)ccc2O1	inactive
C[C@@H]1CCCCO[C@@H](CN(C)C(=O)Nc2cccc3ccccc23)[C@H](C)CN([C@H](C)CO)C(=O)c2cc(NS(=O)(=O)c3cn(C)cn3)ccc2O1	inactive
CO[C@H]1CN(C)C(=O)c2ccc(NS(=O)(=O)CC(F)(F)F)cc2OC[C@@H](C)N(C(=O)NC(C)C)C[C@@H]1C	inactive
C[C@@H]1CN([C@@H](C)CO)C(=O)c2cccc(NC(=O)Nc3cccc4ccccc34)c2O[C@H]1CN(C)C(=O)Nc1ccc(C(F)(F)F)cc1	active
C[C@H]1O[C@@H](O[C@H]2[C@@H](O)[C@@H](O)[C@@H](O[C@H]3CC[C@]4(C)[C@H]5CC=C6[C@H]7CC(C)(C)[C@H]8C[C@]7(C(=O)O8)[C@@H](O)C[C@]6(C)[C@@]5(C)CC[C@H]4C3(C)C)O[C@@H]2CO)[C@@H](O)[C@@H](O[C@H]2OC[C@@H](O)[C@@H](O)[C@@H]2O)[C@@H]1O	inactive
COc1ccc(CN(C)C[C@H]2Oc3ccc(NC(=O)Nc4ccc(C(F)(F)F)cc4)cc3C(=O)N([C@H](C)CO)C[C@@H]2C)cc1	inactive
O=C(CCCCC(=O)N/N=C/[C@H](O)[C@@H](O)[C@@H](O)[C@H](O)C(=O)O)NO	inactive
C/C=C1\NC(=O)[C@H]2CSSCC/C=C/[C@H](CC(=O)N[C@H](C(C)C)C(=O)N2)OC(=O)[C@H](C(C)C)NC1=O	active
CCOC(=O)c1c(CN2CCN(c3ccccc3)CC2)n(-c2ccccc2)c2cc(Br)c(O)cc12	active
C[C@H](CO)N1C[C@H](C)[C@H](CN(C)C(=O)Nc2cccc3ccccc23)OCCCC[C@H](C)Oc2ccc(NC(=O)Nc3ccc(C(F)(F)F)cc3)cc2C1=O	inactive
C[C@H](CO)N1C[C@H](C)[C@H](CN(C)C(=O)Nc2ccccc2C(F)(F)F)OCc2cnnn2CCCC1=O	inactive
